# Results taken from paper PMC8384837, “Expanding the binding specificity for RNA recognition by a PUF domain”.
# Molecular target: PUM1 PUF domain R1-RGC (Homo sapiens, UniProt Q14671 828-1176, S863R;R864G;Q867C)
# Test: yeast three-hybrid, YBZ-1, SC-Leu-His + 0.5 mM 3-AT, 4 days
# Details: tags: N-Gal4 AD-HA kept; label: inside an RPR1-promoter hybrid RNA with tandem MS2 sites; ssRNA
# Procedure, shortened: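 Each repeat of the Pumilio-1 PUF domain was randomized at its three base-contacting residues, and these libraries were co-expressed from a centromeric plasmid with matching RNA elements in strain YBZ-1. After four days on SC-Leu (input) or SC-Leu-His + 0.5 mM 3-AT (selection), the repeat regions were PCR-amplified and Illumina-sequenced. The interaction score compares variant frequency between input and selection as a log change, computed in log2 with a pseudocount of 1 for absent variants.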
# Chain of PUM1 PUF domain R1-RGC (Q14671 828-1176 S863R/R864G/Q867C): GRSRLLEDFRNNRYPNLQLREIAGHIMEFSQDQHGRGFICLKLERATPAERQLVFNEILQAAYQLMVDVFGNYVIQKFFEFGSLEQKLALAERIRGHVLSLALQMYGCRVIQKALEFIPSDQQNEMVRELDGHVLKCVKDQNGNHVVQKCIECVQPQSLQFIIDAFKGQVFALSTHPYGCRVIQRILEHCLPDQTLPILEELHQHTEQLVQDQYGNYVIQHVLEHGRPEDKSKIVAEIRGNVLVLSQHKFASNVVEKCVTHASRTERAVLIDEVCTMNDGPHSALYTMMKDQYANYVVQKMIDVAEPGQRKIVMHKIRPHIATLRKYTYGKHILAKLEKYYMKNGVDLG
row,Sequence,binding signal
1,GGCUAGAACUAGUGGAUCCCCCGGCGCCCGGCGGCUCGAGCCCGGGUAAGUGUAAAUUGUCUGCAUGCCGCCGGGCGCCAUGCCUGCAGGUCGACUCUAGAAAACAUG,2.07 log2 enrichment (interaction score)
2,GGCUAGAACUAGUGGAUCCCCCGGCGCCCGGCGGCUCGAGCCCGGGUAAGUGUAAAUGGUCUGCAUGCCGCCGGGCGCCAUGCCUGCAGGUCGACUCUAGAAAACAUG,1.27 log2 enrichment (interaction score)
3,GGCUAGAACUAGUGGAUCCCCCGGCGCCCGGCGGCUCGAGCCCGGGUAAGUGUAAAUCGUCUGCAUGCCGCCGGGCGCCAUGCCUGCAGGUCGACUCUAGAAAACAUG,3.36 log2 enrichment (interaction score)
